Results reported in PubChem BioAssay AID1159580 (chemical genetic matrix, 2015).
Among all 5,500 compounds or so, about 2,000 (36%) were called active. Roughly 18% stayed inconclusive and do not appear here. No stated cut-off is given here; in the data, active means normalized growth mostly below about 0.91 (no sharp cut-off); inconclusive means no clear call, values can overlap the other calls; inactive means mostly above about 0.92. Some of the results follow.

Assay: chemical genetic growth profiling, strain panel (AID 1159580);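 further: tested at 20 µM; growth read once vehicle control cultures reached saturation at 30 °C; 1 = growth at the plate median or of vehicle wells; lower values mean less growth of the strain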
Conditions: growth OD

Measured: normalized growth

NC(=NCCCCCCN=C(N)N=C(N)Nc1ccc(Cl)cc1)N=C(N)Nc1ccc(Cl)cc1
inactive: S. cerevisiae deletion strains, locus YKL068W, hits give low values 0.977 | S. cerevisiae deletion strains, locus YNL250W, strain rad50, hits give low values 0.909 | S. cerevisiae deletion strains, locus YPR141C, strain kar3, hits give low values 1.01
active: S. cerevisiae deletion strains, locus YJR075W, strain HOC1, hits give low values 0.0644 | S. cerevisiae deletion strains, locus YKL009W, strain mrt4, hits give low values 0.478 | S. cerevisiae deletion strains, locus YKL085W, strain MDH1 (second series), hits give low values 0.906 | S. cerevisiae deletion strains, locus YKL085W, strain MDH1, hits give low values 0.906 | S. cerevisiae deletion strains, locus YKL160W, strain elf1, hits give low values 0.0627 | S. cerevisiae deletion strains, locus YKL190W, strain CNB1, hits give low values 0.0461 | S. cerevisiae deletion strains, locus YKR001C, strain vps1, hits give low values 0.0656 | S. cerevisiae deletion strains, locus YKR026C, strain gcn3, hits give low values 0.0624 | S. cerevisiae deletion strains, locus YKR091W, strain srl3, hits give low values 0.0577 | S. cerevisiae deletion strains, locus YLL001W, strain dnm1, hits give low values 0.0629 | S. cerevisiae deletion strains, locus YLL026W, hits give low values 0.0551 | S. cerevisiae deletion strains, locus YLL041C, strain sdh2, hits give low values 0.0558 | S. cerevisiae deletion strains, locus YLR027C, strain aat2, hits give low values 0.0552 | S. cerevisiae deletion strains, locus YLR039C, strain RIC1, hits give low values 0.0768 | S. cerevisiae deletion strains, locus YLR058C, strain SHM2, hits give low values 0.0478 | S. cerevisiae deletion strains, locus YLR102C, strain apc9, hits give low values 0.0634 | S. cerevisiae deletion strains, locus YLR113W, strain HOG1, hits give low values 0.126 | S. cerevisiae deletion strains, locus YLR221C, strain rsa3, hits give low values 0.058 | S. cerevisiae deletion strains, locus YLR258W, strain gsy2, hits give low values 0.0585 | S. cerevisiae deletion strains, locus YLR262C, strain YPT6 (second series), hits give low values 0.0721 | S. cerevisiae deletion strains, locus YLR262C, strain YPT6, hits give low values 0.0923 | S. cerevisiae deletion strains, locus YLR268W, strain sec22, hits give low values 0.0678 | S. cerevisiae deletion strains, locus YLR320W, strain mms22, hits give low values 0.0755 | S. cerevisiae deletion strains, locus YLR330W, strain CHS5, hits give low values 0.0516 | S. cerevisiae deletion strains, locus YLR342W, strain FKS1 (second series), hits give low values 0.0692 | S. cerevisiae deletion strains, locus YLR342W, strain FKS1, hits give low values 0.063 | S. cerevisiae deletion strains, locus YLR357W, strain rsc2, hits give low values 0.116 | S. cerevisiae deletion strains, locus YLR370C, strain arc18, hits give low values 0.0607 | S. cerevisiae deletion strains, locus YLR371W, strain rom2, hits give low values 0.0627 | S. cerevisiae deletion strains, locus YLR384C, strain iki3, hits give low values 0.057 | S. cerevisiae deletion strains, locus YLR418C, strain cdc73, hits give low values 0.0991 | S. cerevisiae deletion strains, locus YML016C, strain PPZ1, hits give low values 0.0482 | S. cerevisiae deletion strains, locus YML032C, strain rad52, hits give low values 0.0699 | S. cerevisiae deletion strains, locus YML120C, strain ndi1, hits give low values 0.0569 | S. cerevisiae deletion strains, locus YML124C, strain tub3, hits give low values 0.0596 | S. cerevisiae deletion strains, locus YMR058W, strain fet3, hits give low values 0.0607 | S. cerevisiae deletion strains, locus YMR078C, strain ctf18, hits give low values 0.071 | S. cerevisiae deletion strains, locus YMR125W, strain sto1, hits give low values 0.0789 | S. cerevisiae deletion strains, locus YMR129W, hits give low values 0.0564 | S. cerevisiae deletion strains, locus YMR205C, strain PFK2, hits give low values 0.0855 | S. cerevisiae deletion strains, locus YMR223W, strain ubp8, hits give low values 0.0651 | S. cerevisiae deletion strains, locus YMR231W, strain pep5, hits give low values 0.064 | S. cerevisiae deletion strains, locus YMR263W, strain SAP30, hits give low values 0.0566 | S. cerevisiae deletion strains, locus YMR307W, strain GAS1, hits give low values 0.0969 | S. cerevisiae deletion strains, locus YNL067W, strain RPL9B, hits give low values 0.0509 | S. cerevisiae deletion strains, locus YNL071W, strain lat1, hits give low values 0.0604 | S. cerevisiae deletion strains, locus YNL128W, strain TEP1, hits give low values 0.0651 | S. cerevisiae deletion strains, locus YNL153C, strain GIM3, hits give low values 0.0505 | S. cerevisiae deletion strains, locus YNL183C, strain NPR1, hits give low values 0.139 | S. cerevisiae deletion strains, locus YNL209W, strain ssb2, hits give low values 0.057 | S. cerevisiae deletion strains, locus YNL233W, strain BNI4, hits give low values 0.0552 | S. cerevisiae deletion strains, locus YNL248C, strain rpa49, hits give low values 0.075 | S. cerevisiae deletion strains, locus YNL271C, strain bni1, hits give low values 0.607 | S. cerevisiae deletion strains, locus YNL298W, strain CLA4, hits give low values 0.0653 | S. cerevisiae deletion strains, locus YNL307C, strain MCK1, hits give low values 0.0676 | S. cerevisiae deletion strains, locus YNL322C, strain KRE1 (second series), hits give low values 0.0655 | S. cerevisiae deletion strains, locus YNL322C, strain KRE1, hits give low values 0.0467 | S. cerevisiae deletion strains, locus YNR049C, strain mso1, hits give low values 0.0617 | S. cerevisiae deletion strains, locus YNR052C, strain pop2, hits give low values 0.0607 | S. cerevisiae deletion strains, locus YOL006C, strain TOP1, hits give low values 0.107 | S. cerevisiae deletion strains, locus YOL012C, strain htz1 0.183 | S. cerevisiae deletion strains, locus YOL147C, strain pex11, hits give low values 0.0595 | S. cerevisiae deletion strains, locus YOR001W, strain rrp6, hits give low values 0.0681 | S. cerevisiae deletion strains, locus YOR061W, strain CKA2, hits give low values 0.0471 | S. cerevisiae deletion strains, locus YOR069W, strain VPS5, hits give low values 0.0468 | S. cerevisiae deletion strains, locus YOR070C, strain gyp1, hits give low values 0.0572 | S. cerevisiae deletion strains, locus YOR080W, strain dia2, hits give low values 0.0623 | S. cerevisiae deletion strains, locus YOR083W, strain WHI5, hits give low values 0.0615 | S. cerevisiae deletion strains, locus YOR106W, strain vam3, hits give low values 0.0675 | S. cerevisiae deletion strains, locus YOR136W, strain idh2, hits give low values 0.0708 | S. cerevisiae deletion strains, locus YOR144C, strain elg1, hits give low values 0.0593 | S. cerevisiae deletion strains, locus YOR184W, strain ser1, hits give low values 0.0744 | S. cerevisiae deletion strains, locus YOR231W, strain MKK1, hits give low values 0.0973 | S. cerevisiae deletion strains, locus YOR265W, strain rbl2, hits give low values 0.0543 | S. cerevisiae deletion strains, locus YOR270C, strain vph1, hits give low values 0.107 | S. cerevisiae deletion strains, locus YOR290C, strain snf2, hits give low values 0.0655 | S. cerevisiae deletion strains, locus YOR316C, strain cot1, hits give low values 0.0609 | S. cerevisiae deletion strains, locus YPL051W, strain arl3, hits give low values 0.0612 | S. cerevisiae deletion strains, locus YPL055C, strain LGE1, hits give low values 0.0688 | S. cerevisiae deletion strains, locus YPL078C, strain atp4, hits give low values 0.0665 | S. cerevisiae deletion strains, locus YPL106C, strain sse1, hits give low values 0.0968 | S. cerevisiae deletion strains, locus YPL240C, strain hsp82, hits give low values 0.0556 | S. cerevisiae deletion strains, locus YPL241C, strain CIN2, hits give low values 0.0486 | S. cerevisiae deletion strains, locus YPL256C, strain CLN2, hits give low values 0.124 | S. cerevisiae deletion strains, locus YPR119W, strain clb2, hits give low values 0.0667 | S. cerevisiae deletion strains, locus YPR163C, strain tif3, hits give low values 0.0696 | S. cerevisiae deletion strains, locus YPR167C, strain met16, hits give low values 0.0625 | S. cerevisiae deletion strains, strain wtn01, hits give low values 0.0592 | S. cerevisiae strains, strain wild type, hits give low values 0.0489
